# Results taken from the supplement of paper PMC6135742.
# Several values for one entry are separate records, joined by “and”; a condition that tells them apart may be missing. Equal values may be shown once. Where a name gives a salt, the structure may show the parent alone. ± gives the standard deviation of the averaged measurements. In all, about 2,600 compounds were measured (“MBP+ mature oligodendrocyte number relative to DMSO vehicle control”: median about -0.34, highest 2% from about 13 on). The entries come from a sample that favours the highest values as a whole.
# System: jimpy (Plp1 jimpy) mouse iPSC-derived oligodendrocyte progenitor cells
# Experiment: MBP+ mature oligodendrocyte number relative to DMSO vehicle control (SDs above negative control mean); higher = more surviving jimpy oligodendrocytes (rescue)
# Conditions: 10 µM; 3 days
# Description: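 Primary phenotypic screen of >3,000 bioactive compounds (Selleck L1700 and Sigma LO1280 libraries) at a single dose of 10 µM. Compounds were added to jimpy (Plp1 mutant) mouse iPSC-derived OPCs at the start of thyroid hormone-induced oligodendrocyte differentiation, one well per compound in 384-well plates. After 3 days cells were stained for MBP, Sox10 and DAPI and imaged with an Operetta system. MBP+ oligodendrocyte number and total cell number were expressed as the number of SDs above the mean of the DMSO negative control on the same plate (n=16 control wells per plate). Hits were defined as >=4 SD for oligodendrocytes and >=2 SD for total cells.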
row,SMILES,MBP+ mature oligodendrocyte number
1,O=C1Cc2cc(CCN3CCN(c4nsc5ccccc45)CC3)c(Cl)cc2N1 [Ziprasidone HCl],21.9
2,O=C1Cc2cc(CCN3CCN(c4nsc5ccccc45)CC3)c(Cl)cc2N1 [Ziprasidone hydrochloride monohydrate],11.7
3,O=C1CCc2ccc(OCCCCN3CCN(c4cccc(Cl)c4Cl)CC3)cc2N1 [Aripiprazole],5.11
4,COc1ccc(-c2oc3c(CC=C(C)C)c(O)cc(O)c3c(=O)c2O)cc1 [Icaritin],-3.18
5,COc1cc(N2CCC(N3CCN(C)CC3)CC2)ccc1Nc1ncc(Cl)c(Nc2ccccc2S(=O)(=O)C(C)C)n1,< -6.7
6,Cn1cnc2c(NCc3ccccc3)nc(NCCO)nc21 [Olomoucine],1.83
7,CC(C)NCC(O)c1ccc(O)c(O)c1 (racemic) [(±)-Isoproterenol hydrochloride],0.225
8,Nc1cc2c(ncn2CCOCP(=O)(O)O)c(=O)[nH]1 [PMEG hydrate],-1.5
9,O.O=[Si]=O.O=[Si]=O.O=[Si]=O.O=[Si]=O.[O]=[Mg].[O]=[Mg].[O]=[Mg],-1.01
10,NC(N)=N/N=C/c1ccccc1Cl [Sephin-1],1.29
11,CCC(C)(C)c1ccc(CC(C)CN2C[C@@H](C)O[C@@H](C)C2)cc1 (stereo partly specified) [Amorolfine HCl],28.8
12,Fc1ccc2[nH]c(CN3CCN(c4ccccn4)CC3)cc2c1,-1.89
13,O=C(O)CCCCC1CCSS1 (racemic) [(±)-alpha-Lipoic Acid],-1.6
14,CN(CCCOc1ccc(Cc2ccccc2)cc1)CCC(=O)O,0.896
15,O=C(O)Cc1cccc(OCCCN(Cc2cccc(C(F)(F)F)c2Cl)CC(c2ccccc2)c2ccccc2)c1,24.5
16,CC1(C)CCC2=C(O1)c1ccccc1C(=O)C2=O [Beta-Lapachone],-6.18
17,CC1(C)CCC2=C(O1)c1ccccc1C(=O)C2=O [beta-Lapachone],< -3.97
18,CC(C)(Oc1ccc(Cl)cc1)C(=O)O [Clofibric Acid],2.94
19,CC(C)(C)C(=O)C(Oc1ccc(Cl)cc1)n1ccnc1 (stereo unspecified) [Climbazole],38.6
20,CCOC(=O)C(C)(C)Oc1ccc(Cl)cc1 [Clofibrate],0.667
21,C[C@H](CCC(=O)NCCS(=O)(=O)O)[C@H]1CC[C@H]2[C@@H]3[C@H](O)C[C@@H]4C[C@H](O)CC[C@]4(C)[C@H]3C[C@H](O)[C@]12C [Sodium Taurocholate hydrate],-0.433
22,CCCc1cc(C)[nH]c(=O)c1CNC(=O)c1cc(-c2ccc(N3CCN(C(C)C)CC3)nc2)cc2c1cnn2C(C)C,< -6.35
23,Cc1cc(C)c(CNC(=O)c2cc(-c3ccc(CN4CCOCC4)cc3)cc3c2cnn3C2CCCC2)c(=O)[nH]1,30.2
24,CCN(c1cc(-c2ccc(CN3CCOCC3)cc2)cc(C(=O)NCc2c(C)cc(C)[nH]c2=O)c1C)C1CCOCC1,8.01
25,CCc1cc2c(cc1N1CCC(N3CCOCC3)CC1)C(C)(C)c1[nH]c3cc(C#N)ccc3c1C2=O,-2.2
26,NC(=O)[C@@H](CCC(F)(F)F)N(Cc1ccc(-c2ncon2)cc1F)S(=O)(=O)c1ccc(Cl)cc1,4.21

row,SMILES,MBP+ mature oligodendrocyte number
1,CCn1c(=O)c2c(nc(/C=C/c3ccc(OC)c(OC)c3)n2C)n(CC)c1=O [Istradefylline],-4.18
2,Cn1cc(/C=C2\C(=O)Nc3cccnc32)c2ccccc21,-3.63
3,Cn1cc(C2=C(c3ccc(Cl)cc3Cl)C(=O)NC2=O)c2ccccc21,22.4 and 12.6
4,Cn1cc(C2=C(c3cn(CCCSC(=N)N)c4ccccc34)C(=O)NC2=O)c2ccccc21 [Ro 31-8220 Mesylate],-5.25
5,Cc1[nH]c2ccccc2c1CCNCc1ccc(/C=C/C(=O)NO)cc1 [Panobinostat (LBH589)],< -6.7
6,CN(CC[C@@H](Oc1ccc(C(F)(F)F)cc1)c1ccccc1)CC(=O)[O-].[Li+],0.588
7,Clc1ccc(COC(Cn2ccnc2)c2ccc(Cl)cc2Cl)c(Cl)c1 (stereo unspecified) [Miconazole],-1.9
8,Clc1ccc(C(Cn2ccnc2)OCc2c(Cl)cccc2Cl)c(Cl)c1 (stereo unspecified) [Isoconazole nitrate],22.9
9,Clc1ccc(COC(Cn2ccnc2)c2ccc(Cl)cc2Cl)cc1 (stereo unspecified) [Econazole nitrate],5.37
10,Clc1ccc(COC(Cn2ccnc2)c2ccc(Cl)cc2Cl)c(Cl)c1 (stereo unspecified) [Miconazole Nitrate],-3.62
11,COc1ccc(C2(CNC(=O)c3ccc(NC(=O)c4ccco4)cc3)CCOCC2)cc1,-2.6
12,CC(Cc1ccc(O)c(O)c1)(NN)C(=O)O (stereo not drawn) [S-(-)-Carbidopa],-1.01
13,Cc1nccn1CC1CCc2c(c3ccccc3n2C)C1=O (stereo unspecified) [Ondansetron HCl],12.8
14,Nc1cc(Cl)c(NC2=NCCN2)c(Cl)c1 [p-Aminoclonidine hydrochloride],-0.786
15,CNC(=O)CN(CCN(CCN(CC(=O)[O-])CC(=O)NC)CC(=O)[O-])CC(=O)[O-].[Gd+3] [Gadodiamide],< -5.15
16,C#C[C@]1(O)CC[C@H]2[C@@H]3CCc4cc(OC)ccc4[C@H]3CC[C@@]21C [Mestranol],12.8
17,C#C[C@]1(O)CC[C@H]2[C@@H]3CCC4=CC(=O)CC[C@@H]4[C@H]3CC[C@@]21C [Norethindrone],6.57
18,C#C[C@]1(O)CC[C@H]2[C@@H]3CCc4cc(O)ccc4[C@H]3CC[C@@]21C [Ethinyl Estradiol],0.433
19,O=C(Nc1ccc2c(c1)CCN(Cc1ncn[nH]1)C2)c1ccccc1-c1ccc(C(F)(F)F)cc1,2
20,c1ccc2c(c1)CCC[C@H]2Nc1nc2ccccc2[nH]1 [NS8593 hydrochloride],-0.125
21,NC(=O)NO [Hydroxyurea],0.603 ± 0.14
22,CO[C@H]1C[C@@H]2CC[C@@H](C)[C@@](O)(O2)C(=O)C(=O)N2CCCC[C@H]2C(=O)O[C@H]([C@H](C)C[C@@H]2CC[C@@H](O)[C@H](OC)C2)CC(=O)[C@H](C)/C=C(\C)[C@@H](O)[C@@H](OC)C(=O)[C@H](C)C[C@H](C)/C=C/C=C/C=C/1C [Rapamycin (Sirolimus)],-5.74
23,Cc1ccc(F)c(NC(=O)Nc2ccc(-c3cccc4[nH]nc(N)c34)cc2)c1 [Linifanib (ABT-869)],-5.74
24,COc1ccc(Cl)cc1NC(=O)Nc1cc(C)nc2ccccc12,-4.52
25,Cc1cc(NC(=O)Nc2ccc(N(C)C)cc2)c2cc(F)cc(F)c2n1,29.4
